Hits are enriched below; roughly 14% of the tested compounds scored in any of these assays.
HCV inh: inhibitors of hepatitis C virus infection; 340,000 tested, 3.4% active; Potency, µM (highest dose often 41.8 µM), inactives show top-dose activity change, negative = inhibition, usual class: inhibitors; AID 651820; Huh7.5.1 HCVcc-Cre infection, luciferase reporter, 44 h; note: potency is the fitted concentration of half-maximal effect
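1,000 cells/well; 4 h culture; + compound; + HCVcc-Cre (~0.5 moi); 44 h; luciferase substrate, RT 15 min; read 15 sec.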
HCMV inh: inhibitors of human cytomegalovirus; activity change, negative = inhibition, % at 57.5 µM; 410,000 tested, 4.5% active; AID 1259415; HFF cells, HCMV-luciferase reporter, 72 h; hits give low values; in the data active = activity change below about -60%; inconclusive = no clear call, values can overlap the other calls; inactive = above about -39%
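After 16 h attachment at 37C, HFF cells received test compound and HCMV-luciferase (1 PFU/cell); reporter luminescence read 72 h later, data normalized against buffer-only and known inhibitor Salinomycin.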
Pf growth 48h: inhibits P. falciparum growth in the first generation, 48 h | 310,000 tested, 5.9% active | Potency, µM (top dose mostly 28.7 µM), for the others: at the highest dose activity change, negative = inhibition, most hits filed as inhibitors | AID 504832 | P. falciparum luciferase growth in erythrocytes, 48 h; note: potency is the fitted concentration of half-maximal effect
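In quantitative HTS format, infected erythrocytes bearing luciferase-reporter parasites were treated for a single generation at 37 C. Luminescence after adding detection reagent served as the growth measure.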
Pf growth 96h: P. falciparum growth inhibition at 96 hours; P. falciparum luciferase reporter growth, 96 h; Potency, µM (top dose mostly 28.7 µM), for inactives: top-dose activity change, negative = inhibition, most hits filed as inhibitors; 320,000 tested, 6.9% active; AID 504834; note: potency is the fitted concentration of half-maximal effect
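Compounds incubated with erythrocytes infected by luciferase-expressing P. falciparum (2% hematocrit, 0.05% parasitemia final) for 96 hours, 37 C in 5% CO2. Growth inhibition scored as decreased luciferase luminescence.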
MARV entry inh: Marburg virus entry inhibition. Marburg virus pseudotyped entry inhibition, cell reporter. 300,000 tested, 1.8% active. Potency, µM (series often up to 37.8 µM), inactives show at the top dose activity change, negative = inhibition, hits mostly inhibitors. AID 540276; calls by dose curve; tested in HEK293 cells; note: potency is the fitted concentration of half-maximal effect
LASV entry inh: inhibitors of Lassa virus binding or cell entry. Lassa virus pseudotype entry inhibition, cell reporter. Potency, µM (series often up to 37.9 µM), without a hit: at the top dose activity change, negative = inhibition, actives largely listed as inhibitors. 300,000 tested, 1.2% active. AID 540256; calls by dose curve; tested in HEK293 cells; note: potency is the fitted concentration of half-maximal effect; nearly all actives have a fitted effect of over 50% in size
Active calls of the source: *; ? = inconclusive; / = no result shown; ! = not active in a repeat; [ ] = another dose, or the depositor's remark. Unless noted, calls come from the whole dose curve; as a rule, active = well fitted inhibition curve with a large enough effect; inconclusive = small, poorly fitted or top-dose-only effect, or another doubt; inactive = no such curve, though single readings can be large or run the other way. % is set by controls: 0 for no effect and ±100 for the full control effect.

SMILES	HCV inh	HCMV inh	Pf growth 48h	Pf growth 96h	MARV entry inh	LASV entry inh
O=C1N(c2ccccc2C(F)(F)F)O[C@]1(c1ccccc1)C1CCCCC1	-7%	7	?	1µM*	/	/
COC(=O)CNc1nc(-c2cccnc2)nc2ccccc12	?	-3	-5%	?	0%	19%
COc1cc(NC(=S)NC(=O)c2c(OC)cccc2OC)ccc1NC(=O)c1cccs1	?	13	5.2µM*	9%	-29%	-25%
CCN1/C(=C2\C(=O)N(C)C(=S)N2C)C=Cc2cc(OC)ccc21	9%	5	15µM*	0%	?	-8%
Cc1cc(C)c(NS(=O)(=O)c2ccc(-c3cnc(C4CC4)o3)cc2)c(C)c1	/	-92*	/	/	/	?
Cn1c(SCc2ccccn2)nc2c1c(=O)[nH]c(=O)n2C	24%	-3	27%	-17%	/	/
CC[C@H](C)[C@H]1CNC(=O)C(=O)N1CC1CCN(CC(C)C)CC1	/	-1	/	/	/	/
CCN(CC)C(=O)c1ccc(Nc2nnc(C)c3ccccc23)cc1	?	-22	-14%	-23%	-14%	5%
NC1=NC[C@H](Cc2ccccc2)N1CCc1cc(C(F)(F)F)cc(C(F)(F)F)c1	-14%	-11	3.3µM*	?	/	/
Cc1cc(S(=O)(=O)NCc2ccccc2)ccc1OCC(=O)NCc1ccccn1	-9%	30	-6%	9.3µM*	-5%[46.1 µM]	?
Cc1cccn2c(=O)c3cc(C(=O)NCc4ccco4)c(=N)n(C4CCCC4)c3nc12	6.3µM*	-18	-4%	2%	?	-7%
CCN(C(=O)COc1cc(=O)n(C)c2ccccc12)c1cccc(C(F)(F)F)c1	/	-39	/	/	?	-2%[46.1 µM]
O=C(NNC(=O)c1ccc(Br)s1)c1ccc(F)c(S(=O)(=O)N2CCOCC2)c1	13%	-31	-12%	10µM*	/	/
C/C(=N\Nc1nc(C)cc(-c2ccccc2)n1)c1cccc(N)c1	6.3µM*	-34	?	?	/	/
O=C(c1cc([N+](=O)[O-])ccc1N1CCOCC1)N1CCCCC1	7%	?	10%	11%	6%	0%
CCOCCCn1c(=NC(=O)c2ccc(OC)c(OC)c2)c(C#N)cc2c(=O)n3cccc(C)c3nc21	-25%	/	2.3µM*	/	/	/
O=C(CCC(=O)N1CCN(c2ccc(O)cc2)CC1)c1ccc(Br)cc1	/	/	25%	9.3µM*	/	/
NC(=O)N/N=C/c1cn(-c2ccccc2)nc1-c1ccccc1	-25%	145	-51%	?	16%[46.1 µM]	2%
COc1ccc(-n2nc(C(=O)NCC(=O)NC(C)C)c3ccccc3c2=O)cc1OC	11%	48	/	14%	/	/
COc1ccc(CNC(=O)c2sc(=S)n(-c3ccc(OC)cc3)c2N)cc1	5%	/	-15%	/	-1%	-2%
COc1ccc(CC(=O)Nc2cccc(/C(C)=N/NC(=O)C3(C)CC3(Br)Br)c2)cc1 (stereo not given)	10µM*	28	?	?	/	/
CCOc1cc(/C=C/c2nc3ccccc3c(=O)[nH]2)ccc1O	-17%	109	/	-2%	/	/
O=[N+]([O-])c1cc(S(=O)(=O)N2CCCCC2)ccc1NCCN1CCOCC1	8%	-20	?	?	6%	3%
Cc1cccc(NC(=O)c2ccc(N3C(=O)C4C5C=CC(C6CC56)C4C3=O)cc2)c1 (stereo not given)	?	36	?	43%	/	/
CN(C)C(=O)c1ccc(-c2nnc(NCc3ccccc3)c3ccccc23)cc1	4%	-40	13µM*	2.9µM*	6%	-12%
SMILES	HCV inh	HCMV inh	Pf growth 48h	Pf growth 96h	MARV entry inh	LASV entry inh
C/C(=N\NC(=O)c1ccc(Cl)cc1)c1cccs1	0%	-5	200%	87%	?	3.5µM*
COc1ccc(CC(=O)Nc2c(C(=O)N3CCN(c4ccccc4F)CC3)oc3ccccc23)cc1OC	/	-32	/	/	?	?
Cc1nc(N2CCCC2)c2c(C(=O)N3CCN(c4ccc(F)cc4)CC3)c(C)oc2n1	/	-14	/	/	/	-4%[46.1 µM]
CCN1CCCc2cc(CN(CCN3CCOCC3)C(=S)Nc3ccccc3OC)ccc21	-16%	0	?	?	/	/
Cc1cc(OCC(=O)Nc2ccccn2)c2c(C)cc(=O)oc2c1	-18%	-5	19%	35%	0%[46.1 µM]	20%[46.1 µM]
Cc1cc2c(c(=O)o1)[C@H](Cc1ccccc1)C(C#N)=C(N)O2	/	/	/	/	19%[46.1 µM]	/
O=C(COC(=O)/C=C/c1ccc(F)cc1)Nc1cc(C(F)(F)F)ccc1N1CCOCC1	-6%	12	12%	10%	-13%[46.1 µM]	11%[46.1 µM]
O=C(NCc1ccccc1)c1cc(C2COCCN2C(=O)c2ccc3c(c2)CCO3)on1 (stereo not given)	/	-38	/	/	/	/
CCN(CC)Cc1cc(NC2=NS(=O)(=O)c3ccccc32)ccc1OC(=O)C(C)C	-12%	-8	/	/	-11%	7%
Cc1cccc2sc(NC(=O)c3ccc(Cl)s3)nc12	10µM*	90	/	13µM*	/	/
COC(=O)C[C@@H]1C=C[C@@H](NC(C)=O)[C@@H](CO)O1	/	-2	/	/	/	/
CC(CNC(=O)CCCn1c(=O)c2cccn2c2cccnc21)c1ccccc1 (stereo not given)	/	-69*!	/	/	/	4%[46.1 µM]
COc1cccc(CNC(=O)C2CCN(S(=O)(=O)c3c(C)noc3/C=C/c3cccs3)CC2)c1	/	-6	/	/	-4%[46.1 µM]	-3%[46.1 µM]
Cc1ccc(N=Nc2c(C)[nH]n(C(N)=S)c2=O)cc1C	31%	85	?	-23%	15%	?
COC(=O)C1=C(CN2CCc3ccccc32)NC(=O)NC1c1cc(C)ccc1C (stereo not given)	?	47	10µM*	/	-28%	?
Cc1ccc(SCc2nc(N)nc(Nc3ccccc3C)n2)c(C)c1	?	-61*	2%	?	-1%	-16%
CN(c1ccccc1)S(=O)(=O)c1cccc(NC(=O)Cn2cnc3ccccc3c2=O)c1	2.8µM*	-21	/	-34%	-16%	?
C=CCn1c(CCC(O)COCCCCC)n[nH]c1=S (stereo not given)	2%	-97*	1%	25%	16%	6%
COc1ccc2oc(=O)c(-c3csc(Nc4ccc(O)cc4)n3)cc2c1	11µM*	?	?	-16%	?	10µM*
Cc1cc(C)cc(N(C)S(=O)(=O)c2nnc(NC(=O)C(C)C)s2)c1	24%	?	12%	-25%	?	?
O=C(CCc1ccccc1)NNC(=O)c1ccccn1	?	-75*	-28%	?	/	/
CCN(CC)c1nc(Nc2ccccc2)nc(Oc2ccc(C(=O)OC)cc2)n1	?	23	15%	-33%	?	2%

Assay outcomes from PubChem BioAssay.
